Assay outcomes (PubChem BioAssay)
Pol iota inh: DNA polymerase iota (human) inhibition; Pol iota fluorescent replication assay, 10 min; Potency, µM (series often up to 115 µM), most hits filed as inhibitors; hit rate 1% among 390,000; AID 588590; Q9UNA4
Target sequence (Q9UNA4 whole entry, looked up): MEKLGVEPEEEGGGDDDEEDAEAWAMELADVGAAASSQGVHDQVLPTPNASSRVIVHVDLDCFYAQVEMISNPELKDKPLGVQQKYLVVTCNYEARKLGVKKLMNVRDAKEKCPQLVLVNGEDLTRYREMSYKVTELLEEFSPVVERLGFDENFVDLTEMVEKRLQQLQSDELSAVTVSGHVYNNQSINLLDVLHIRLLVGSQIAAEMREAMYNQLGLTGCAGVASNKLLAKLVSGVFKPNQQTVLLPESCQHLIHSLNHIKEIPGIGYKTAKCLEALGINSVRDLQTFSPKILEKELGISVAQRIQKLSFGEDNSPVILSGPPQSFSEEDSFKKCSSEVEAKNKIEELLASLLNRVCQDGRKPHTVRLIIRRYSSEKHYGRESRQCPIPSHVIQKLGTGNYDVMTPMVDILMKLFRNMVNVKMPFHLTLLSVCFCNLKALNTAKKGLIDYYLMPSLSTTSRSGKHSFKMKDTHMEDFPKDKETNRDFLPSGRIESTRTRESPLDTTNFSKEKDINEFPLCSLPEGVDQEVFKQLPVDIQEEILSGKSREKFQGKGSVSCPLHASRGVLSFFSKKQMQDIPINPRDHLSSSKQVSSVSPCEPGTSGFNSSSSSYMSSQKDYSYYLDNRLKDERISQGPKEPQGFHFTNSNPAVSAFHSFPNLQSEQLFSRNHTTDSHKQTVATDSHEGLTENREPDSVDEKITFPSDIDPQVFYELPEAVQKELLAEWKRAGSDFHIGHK
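Pol iota at 10 nM preincubated 15 min with compounds at room temperature; reaction started with fluorescent substrate, 50 nM final. Fluorescence read kinetically at 0 and 10 min; buffer-only wells as negative control.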
Pol eta inh: inhibitors of human DNA polymerase eta; Potency, µM (highest dose often 114 µM), hits mostly inhibitors; hit rate 1.2% among 390,000; Q9Y253; recombinant Pol eta, fluorescent DNA replication assay
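Pol eta at 10 nM preincubated with compounds 15 min at room temperature; reaction started with fluorescent substrate (50 nM final) and read kinetically at 0 and 10 min.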
Pol beta inh: DNA polymerase beta (human) inhibition; hit rate 1.3% among 340,000; Pol beta primer extension/strand displacement, fluorescence kinetic; Potency, µM (doses to about 114 µM), most hits filed as inhibitors
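Human Pol beta at 10 nM; strand-displacement substrate 50 nM final. Compound exposure 15 min at room temperature before start, reaction 10 min at room temperature.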
TDP1 block: blocks human tyrosyl-DNA phosphodiesterase 1 | Q9NUW8 | Potency, µM (titrated, usually from 130 µM), actives largely listed as inhibitors | hit rate 0.28% among 350,000 | recombinant TDP1, AlphaScreen DNA substrate cleavage; also: nearly all actives have a fitted effect of over 40% in size
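Here, a 5' biotin and 3' phosphotyrosine-FITC DNA oligonucleotide reports Tdp1 activity: intact substrate bridges AlphaScreen beads, while cleavage leaves a 3' phosphate and drops signal. All incubations at room temperature.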
FEN1 inhibitor: human FEN1 inhibition. P39748. Potency, µM (doses to about 114 µM), usual class: inhibitors. Recombinant FEN1 flap cleavage, fluorescence, 15 min. AID 588795. hit rate 0.35% among 390,000; also: nearly all actives have a fitted effect of over 65% in size
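With each library titrated from low to high concentration, compounds met 10 nM FEN1 for 15 min at room temperature before 50 nM substrate was added; readings at 0 and 15 min fed four-parameter Hill curve fits.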
POLK inh: DNA polymerase kappa (human) inhibition; purified Pol kappa, fluorescent DNA synthesis assay, 10 min; Potency, µM (highest dose often 107 µM), most hits filed as inhibitors; AID 588579; Q9UBT6; hit rate 0.53% among 400,000
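Here, compound and 10 nM enzyme are combined for 15 min at room temperature; adding 50 nM substrate (final) starts DNA synthesis, tracked by fluorescence at 0 and 10 min against buffer-only wells.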
Numbers stand for hits; n = inactive; u = inconclusive; x = no result shown; ! = not confirmed by another sample; [ ] = dose if it differs, or a comment. Hits are enriched below; roughly 2.4% of the tested compounds scored in any of these assays. Calls follow the shape of the dose curve; as a rule, active = well fitted curve in the direction sought with a large enough effect; inconclusive = small, poorly fitted or top-dose-only effect, or another doubt; inactive = no such curve, though single readings can be large; an effect the other way counts as inactive or inconclusive.

SMILES | Pol iota inh | Pol eta inh | Pol beta inh | TDP1 block | FEN1 inhibitor | POLK inh
Cc1cc(C)c2oc(C(=O)Nc3ccc(S(=O)(=O)N4CCCCC4)cc3)cc(=O)c2c1 | n | n | n | n | n | n
O=C(N/N=C/c1c(Cl)cccc1Cl)c1ccc(-n2cnnn2)cc1 | n | n | x | 56µM | n | n
Cc1ccc(NC(=O)Cn2c(=O)c3cccn3c3ccccc32)c(C)c1 | n | n | n | n | n | n
Cc1cnc(NC(=O)C2COc3ccccc3O2)s1 (stereo unspecified) | u | u | 50µM | n | n | u
O=C(Cc1ccc(-n2cccc2)cc1)NCc1cccs1 | n | u | 45µM | n | n | n
COc1ccc(OC)c(C(c2c(C)[nH][nH]c2=O)c2c(C)[nH][nH]c2=O)c1 | 28µM | n | n | x | n | n
COc1ccc(-c2csc(NC(=S)NC(=O)c3cccs3)n2)cc1Br | n | n | n | n | n | n
CCCC[C@H]1CCCO[C@@](C(=O)NCc2ccccc2)(C(F)(F)F)C1 | u | x | x | n | n | n
O=C(Nc1ccc(Br)cn1)c1coc(=O)c(Br)c1 | 40µM | 45µM | u | x | n | u
COc1ccccc1N1CCN(C(=O)CCC(=O)N2CCN(c3ccccc3OC)CC2)CC1 | u | n | n | x | n | n
COc1ccc(CNC(=O)C2CCN(S(=O)(=O)c3ccc4nc5c(c(C(=O)O)c4c3)CC(C)CC5)CC2)cc1 (stereo unspecified) | 89.1µM | u | u | n | n | n
COc1ccccc1NC(=O)CSc1nc2ncccc2[nH]1 | n | n | 35.5µM | n | n | n
O=C(N/N=C/c1cccc(Br)c1)c1ccc(Br)cc1 | u | n | 10µM | u | n | n
CCc1ccc(NC(=O)C(C)OC(=O)c2ccc(NS(=O)(=O)c3ccc(C)c([N+](=O)[O-])c3)cc2)cc1 (stereo unspecified) | u | 79µM | n | n | n | u
Clc1cc(Cl)c(OCC#CI)cc1Cl | x | x | x | x | x | n[19.4 µM]
S=c1nc(C2CC2)[nH]c2ccccc12 | u | 25.1µM | u | n | n | n
CSc1ccccc1NC(=O)COC(=O)/C=C/c1ccco1 | u | u | x | x | n | n
Cc1ccc2c(CC(=O)OCc3cc(=O)n4c(n3)sc3ccccc34)coc2c1 | u | 10µM | 10µM | 25µM | n | u
CCOC(=O)c1c(NC(=O)/C=C/C(=O)O)sc(C)c1-c1ccc(C(C)(C)C)cc1 | u | 22µM | u | n | n | n
COc1ccccc1/C=C/C=N/NC(=O)c1ccc2nc[nH]c2c1 | x | x | 35µM | n | x | x
O=C(Cc1ccc(F)cc1)NCc1ccc2c(c1)CCN2C(=O)c1ccc(F)cc1 | n | n | n | n | n | n
COc1ccc(OC)c(NC(=O)c2c(NCc3cccs3)sc3c2CCCCC3)c1 | u | n | n | n | n | n
COc1ccccc1C(=O)Nc1ccnn1C1CCN(Cc2cnc(N(C)C)s2)CC1 | n | n | 89µM | n | n | n
O=c1cc(-c2ccc(O)cc2)oc2cc(O[C@H]3OC(CO)C(O)C(O)C3O)cc(O)c12 (stereo partly specified) | x | x | x | n | x | u
CCN(CC(=O)Nc1ccc(NC(C)=O)cc1)C(=O)c1cccc(-n2cccc2)c1 | 56µM | u | x | x | n | n
SMILES | Pol iota inh | Pol eta inh | Pol beta inh | TDP1 block | FEN1 inhibitor | POLK inh
O=C(N/N=C/C(Br)=C\c1ccccc1)c1ccc2nc[nH]c2c1 | u | u | 13µM | n | n | n
COc1ccc2c(C)c(CC(=O)NCc3ccccc3Cl)c(=O)oc2c1OC | n | n | 45µM | n | n | n
O=[N+]([O-])c1c(Nc2ccccc2O)cc(Cl)c2nonc12 | 11.2µM | 44.7µM | 17.8µM | x | n | n
CC(=O)N1CCOc2cc(S(=O)(=O)NCc3ccccc3Cl)c(Cl)cc21 | u | n | n | 6.31µM | n | n
Cc1ccc(NC2=C/C(=N\S(=O)(=O)c3cccs3)c3ccccc3C2=O)c(C)c1 | u | n | n | n | n | n
O=C(O)c1cc(N/N=C/c2ccc(OCc3ccccc3)cc2)ccc1Cl | n | n | 50.1µM | n | n | n
Cc1c2cnn(CC(=O)N3CCN(c4ccc(F)cc4)CC3)c(=O)c2c(C)n1Cc1ccccc1F | n | n | n | n | n | n
NC(=S)N/N=C/c1ccccc1O | n | n | n | n | n | n
COc1ccc(Cl)cc1S(=O)(=O)N(C)CC(=O)N1CCOCC1 | n | n | n | x | n | n
Cc1cc2oc(C(=O)N(Cc3ccc(N(C)C)cc3)CC3CCCO3)c(C)c2cc1Cl (stereo unspecified) | n | n | n | n | n | n
CCOC(=O)C1=C(C)N=C2SC(C(=O)OC)=CC(=O)N2C1c1ccc(OC)cc1 (stereo unspecified) | 89µM | n | n | n | n | n
CCCCCCCCCCCC[n+]1ccc(C)c2ccccc21 | u | x | x | x | 35µM | n
O=C(CN1C(=O)/C(=C/c2ccco2)SC1=S)Nc1ccc(O)c(C(=O)O)c1 | n | u | 10µM | n | u | u
Clc1cccc(Cl)c1C1Nc2cccc3cccc(c23)N1 | 35.5µM | n | n | n | n | n
O=Cc1ccc(-c2ccc(C(=O)O)cc2)o1 | u | u | n | x | n | n
CCOc1ccccc1C=C1SC(=S)N(CC)C1=O | n | n | x | x | n | n
Cc1cc(C)nc(N/N=C/c2sccc2C)n1 | n | n | n | n | n | n
